The results in this text go back to paper PMC8384837, “Expanding the binding specificity for RNA recognition by a PUF domain”.

What all share (assay): yeast three-hybrid, YBZ-1, SC-Leu-His + 0.5 mM 3-AT, 4 days
What all share (details): tags: N-Gal4 AD-HA kept; label: inside an RPR1-promoter hybrid RNA with tandem MS2 sites; ssRNA

One assay deals with PUM1 PUF domain R5-QWN (Homo sapiens, UniProt Q14671 828-1176, C1007Q;R1008W;Q1011N). An outline of the steps: (§1)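 Pumilio-1 PUF domain libraries, randomized at the three base-contacting residues of each repeat, were co-expressed with matching RNA elements from a centromeric plasmid in strain YBZ-1, which carries a LexA–MS2 coat fusion and a HIS3 reporter. Transformants grew for four days on SC-Leu (input) or on SC-Leu-His + 0.5 mM 3-AT (selection), and the repeat regions were PCR-amplified and Illumina-sequenced. The interaction score is the log change in variant frequency from input to selection. That logarithm is base 2, with a pseudocount of 1 where a variant was absent.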

For a further assay, the target named is PUM1 PUF domain R5-RQS (Homo sapiens, UniProt Q14671 828-1176, C1007R;R1008Q;Q1011S). An outline of the steps: as §1
Another assay concerns the target PUM1 PUF domain R5-RRL (Homo sapiens, UniProt Q14671 828-1176, C1007R;Q1011L). An outline of the steps:
as §1

The next assay addresses PUM1 PUF domain R4-WGC (Homo sapiens, UniProt Q14671 828-1176, N971W;H972G;Q975C). An outline of the steps:
as §1

The next assay has as its target PUM1 PUF domain R1-GLR (Homo sapiens, UniProt Q14671 828-1176, S863G;R864L;Q867R). An outline of the steps: as §1

Sequence of PUM1 PUF domain R1-GLR (Q14671 828-1176 S863G/R864L/Q867R): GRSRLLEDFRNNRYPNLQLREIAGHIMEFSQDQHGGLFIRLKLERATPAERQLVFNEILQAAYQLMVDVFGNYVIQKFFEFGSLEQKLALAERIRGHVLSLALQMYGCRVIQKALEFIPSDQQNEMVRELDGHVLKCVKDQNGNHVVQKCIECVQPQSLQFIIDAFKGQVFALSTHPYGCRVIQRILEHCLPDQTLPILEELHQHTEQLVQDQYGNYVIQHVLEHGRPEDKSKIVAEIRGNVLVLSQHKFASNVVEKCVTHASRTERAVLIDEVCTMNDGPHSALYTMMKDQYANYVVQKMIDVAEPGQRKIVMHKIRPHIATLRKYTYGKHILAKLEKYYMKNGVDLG
Sequence of PUM1 PUF domain R5-QWN (Q14671 828-1176 C1007Q/R1008W/Q1011N): as the sequence (Q14671 828-1176 S863G/R864L/Q867R) above, with G36S, L37R, R40Q, C180Q, R181W, Q184N counted along it
Sequence of PUM1 PUF domain R5-RRL (Q14671 828-1176 C1007R/Q1011L): as the sequence (Q14671 828-1176 S863G/R864L/Q867R) above, with G36S, L37R, R40Q, C180R, Q184L counted along it
Sequence of PUM1 PUF domain R4-WGC (Q14671 828-1176 N971W/H972G/Q975C): as the sequence (Q14671 828-1176 S863G/R864L/Q867R) above, with G36S, L37R, R40Q, N144W, H145G, Q148C counted along it
Sequence of PUM1 PUF domain R5-RQS (Q14671 828-1176 C1007R/R1008Q/Q1011S): as the sequence (Q14671 828-1176 S863G/R864L/Q867R) above, with G36S, L37R, R40Q, C180R, R181Q, Q184S counted along it

Regarding “GGCUAGAACUAGUGGAUCCCCCGGCGCCCGGCGGCUCGAGCCCGGGUAAGUGUGAAUAGUCUGCAUGCCGCCGGGCGCCAUGCCUGCAGGUCGACUCUAGAAAACAUG”, the binding signal is 4.78 log2 enrichment (interaction score) with PUM1 PUF domain R5-QWN, 1.05 log2 enrichment (interaction score) with PUM1 PUF domain R5-RQS and 1.14 log2 enrichment (interaction score) with PUM1 PUF domain R5-RRL.

For the sequence “GGCUAGAACUAGUGGAUCCCCCGGCGCCCGGCGGCUCGAGCCCGGGUAAGUGUAUAUAGUCUGCAUGCCGCCGGGCGCCAUGCCUGCAGGUCGACUCUAGAAAACAUG”, the binding signal with PUM1 PUF domain R4-WGC is 4.53 log2 enrichment (interaction score).

In the case of “GGCUAGAACUAGUGGAUCCCCCGGCGCCCGGCGGCUCGAGCCCGGGUAAGUGUAAAUUGUCUGCAUGCCGCCGGGCGCCAUGCCUGCAGGUCGACUCUAGAAAACAUG”, the binding signal in the assay with PUM1 PUF domain R1-GLR was 2.9 log2 enrichment (interaction score).
